{
  "source": "PubChem BioAssay AID651863",
  "about": "(Broad Institute, 2012)",
  "note": "Entries with a potency or affinity are not part of this list. Calls of active or inactive are those of the source.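 Rule for the calls: active = compounds whose fitted half-maximal cell-killing dose is at most twice the top tested dose; inconclusive = flat curve with 30 to 70 percent signal loss, or poor fit; inactive = the rest.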",
  "data": [
    {"assay": "HEK293T cell cytotoxicity, dose response, cytotoxicity control, luminescence plate reader, powder samples, set 4 (AID 651863)", "settings": "HEK293T viability, CellTiter-Glo ATP luminescence, 48 h; series mostly up to 26 µM", "values": [
      {"smiles": "O=C(O)[C@H]1CCCC[C@H]1C(=O)N1CCc2ccccc2C1CCN1C(=O)c2ccccc2C1=O", "note": "(some centres not stated)", "outcome": "inactive"},
      {"smiles": "O=C(NC[C@@H]1c2ccccc2CCN1C(=O)[C@@H]1CCCC[C@@H]1C(=O)O)c1ccc(CN2CCOCC2)cc1", "outcome": "inactive"},
      {"smiles": "O=C(NCCCN1CCOCC1)c1ccccc1C(=O)NC[C@@H]1c2ccccc2CCN1C(=O)C1CCCCC1C(=O)O", "note": "(some centres not stated)", "outcome": "inactive"},
      {"smiles": "Cc1ccccc1S(=O)(=O)Nc1cc(C(C(=O)OC(C)C)C(=O)C(F)(F)F)c(O)c2ccccc12", "note": "(configuration not stated)", "outcome": "inactive"},
      {"smiles": "Cc1cc(C)c(S(=O)(=O)Nc2nc(N(C)C)nc3ccccc23)c(C)c1", "outcome": "inactive"},
      {"smiles": "O=C(O)Cc1ccccc1C(=O)N1CCc2ccccc2[C@H]1CN1C(=O)c2ccccc2C1=O", "outcome": "inactive"},
      {"smiles": "COc1ccccc1CCNC(=O)[C@@H]1c2ccccc2CCN1C(=O)C1CCCCC1C(=O)O", "note": "(some centres not stated)", "outcome": "inactive"},
      {"smiles": "O=C(O)[C@H]1CCCC[C@H]1C(=O)N1CCc2ccccc2[C@H]1CNc1nc(Cl)nc2ccccc12", "outcome": "inactive"},
      {"smiles": "O=C(NCCO)c1ccccc1C(=O)NC[C@@H]1c2ccccc2CCN1C(=O)C1CCCCC1C(=O)O", "note": "(some centres not stated)", "outcome": "inactive"},
      {"smiles": "O=C(O)C1CCCCC1C(=O)N1CCc2ccccc2[C@H]1C(=O)NCCc1ccccc1", "note": "(some centres not stated)", "outcome": "inactive"},
      {"smiles": "Cc1ccc(S(=O)(=O)Nc2cc(C(C(=O)OC(C)C)C(=O)C(F)(F)F)c(O)c3ccccc23)cc1", "note": "(configuration not stated)", "outcome": "inactive"},
      {"smiles": "NC(=O)c1ccccc1C(=O)NC[C@@H]1c2ccccc2CCN1C(=O)[C@@H]1CCCC[C@@H]1C(=O)O", "outcome": "inactive"},
      {"smiles": "Cc1ccc(S(=O)(=O)NC(=O)[C@@H]2c3ccccc3CCN2C(=O)[C@@H]2CCCC[C@@H]2C(=O)O)cc1", "outcome": "inactive"},
      {"smiles": "O=C(O)C1CCCCC1C(=O)NCC1c2ccccc2CCN1C(=O)Cc1ccccc1", "note": "(configuration not stated)", "outcome": "inactive"},
      {"smiles": "Cc1cc(C)c(S(=O)(=O)Nc2cc(C(C(=O)OCc3ccccc3)C(=O)OCc3ccccc3)c(O)c3ccccc23)c(C)c1", "outcome": "inactive"},
      {"smiles": "Cc1cc(C)c(S(=O)(=O)Nc2nc(NCCO)nc3ccccc23)c(C)c1", "outcome": "inactive"},
      {"smiles": "O=S(=O)(Nc1nc(NCC2CCCCC2)nc2ccccc12)c1ccccc1", "outcome": "inactive"},
      {"smiles": "O=C(O)/C=C\\C(=O)N1CCc2ccccc2C1CN1C(=O)c2ccccc2C1=O", "note": "(configuration not stated)", "outcome": "inactive"},
      {"smiles": "O=C(NC[C@@H]1c2ccccc2CCN1C(=O)[C@@H]1CCCC[C@@H]1C(=O)O)c1ccc(CCl)cc1", "outcome": "inactive"},
      {"smiles": "C=CC(=O)NC[C@@H]1c2ccccc2CCN1C(=O)[C@@H]1CCCC[C@@H]1C(=O)O", "outcome": "inactive"},
      {"smiles": "O=C(O)C1CCCCC1C(=O)N1CCCCC1CN1C(=O)c2ccccc2C1=O", "note": "(configuration not stated)", "outcome": "inactive"},
      {"smiles": "Cc1ccc(S(=O)(=O)NC[C@@H]2c3ccccc3CCN2C(=O)[C@@H]2CCCC[C@@H]2C(=O)O)c(C)c1", "outcome": "inactive"},
      {"smiles": "O=C(O)CCCC(=O)N1CCc2ccccc2C1CN1C(=O)c2ccccc2C1=O", "note": "(configuration not stated)", "outcome": "inactive"},
      {"smiles": "O=C(NC[C@@H]1c2ccccc2CCN1C(=O)[C@@H]1CCCC[C@@H]1C(=O)O)c1ccccc1", "outcome": "inactive"},
      {"smiles": "Cc1ccc(S(=O)(=O)Nc2cc(C(C(=O)OC(C)C)C(=O)C(F)(F)F)c(O)c3ccccc23)c(C)c1", "note": "(configuration not stated)", "outcome": "inactive"},
      {"smiles": "O=C(Oc1cc(CN2C(=O)c3ccccc3C2=O)c2ccccc2[n+]1[O-])c1cccc(Cl)c1", "outcome": "inactive"},
      {"smiles": "O=C1c2ccccc2C(=O)N1C[C@@H]1c2ccccc2CCN1C(=O)C1CCCCC1", "outcome": "inactive"},
      {"smiles": "O=C(O)[C@H]1C2C=CC(C2)[C@H]1C(=O)N1CCc2ccccc2C1CN1C(=O)c2ccccc2C1=O", "note": "(some centres not stated)", "outcome": "inactive"},
      {"smiles": "O=C(O)[C@@H]1CCCN1C(=O)N1CCc2ccccc2[C@H]1CN1C(=O)c2ccccc2C1=O", "outcome": "inactive"},
      {"smiles": "O=C(O)[C@H]1CCCC[C@H]1C(=O)N1CCc2ccccc2C1", "note": "(racemic)", "outcome": "inactive"},
      {"smiles": "CCOC(=O)C(C(=O)OCC)c1cc(CN2C(=O)c3ccccc3C2=O)c2ccccc2n1", "outcome": "inactive"},
      {"smiles": "CC(C)CNc1nc(NS(=O)(=O)c2ccccc2)c2ccccc2n1", "outcome": "inactive"}
    ]}
  ]
}
